Screening data: PubChem, National Center for Advancing Translational Sciences (NCATS)
This is a sample that favours compounds with a hit; in the whole collection about 20% have one here.
Pf growth 48h: inhibits P. falciparum growth in the first generation, 48 h; hit rate 5.9% among 310,000; P. falciparum luciferase growth in erythrocytes, 48 h; Potency, µM (doses to about 28.7 µM), hits mostly inhibitors
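Here the parasites carry a stable luciferase gene and grow inside erythrocytes in Albumax-based RPMI medium with compound for one erythrocytic cycle. Activity is scored as loss of luminescent signal.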
Cycloheximide cs: counter-screen for Shiga toxin inhibitors: cycloheximide protein synthesis inhibition; cell reporter, cycloheximide protein synthesis inhibition counterscreen; max response, %; AID 2314; hit rate 12% among 300,000; in the data active means max response mostly above about 13%, no sharp cut-off; inactive means mostly below about 14%; further: read at 38.3 µM for the half of the compounds with a filed dose
Pf growth 96h: P. falciparum growth inhibition at 96 hour, primary screen for plastid delayed-death inhibitors; Potency, µM (series often up to 28.7 µM), actives largely listed as inhibitors; AID 504834; hit rate 6.9% among 320,000; P. falciparum luciferase reporter growth, 96 h
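Infected RBCs, 2% Hct / 0.05% parasitemia final; luciferase-reporter P. falciparum; cpd 96 h, 37 C, 5% CO2; luciferase detection reagent; luminescence.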
HCMV inh: human cytomegalovirus inhibition. activity change, negative = inhibition, % at 57.5 µM. HFF cells, HCMV-luciferase reporter, 72 h; hits give low values. AID 1259415. hit rate 4.5% among 410,000; in the data active means activity change below about -60%; inconclusive means no clear call, values can overlap the other calls; inactive means above about -39%
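Compounds were evaluated in HFFs infected with an HCMV luciferase reporter virus (MOI 1 PFU/cell). Luciferase in lysates collected 72 h post infection served as the replication measure.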
Shiga inhibitor: blocks Shiga toxin action in Vero cells; Vero cells, Shiga toxin protein synthesis inhibition reporter; inhibition, % at 38.7 µM; hit rate 9.2% among 290,000; AID 2315; in the data active means inhibition mostly above about 28%, no sharp cut-off; inactive means mostly below about 43%
Large screens that a line does not name were inactive. Unless noted, the call rests on the fitted dose curve; in most records, active means well fitted inhibition curve with a large enough effect; inconclusive means small, poorly fitted or top-dose-only effect, or another doubt; inactive means no such curve, though single readings can be large or run the other way.

CCOc1ccc(NC(=O)C2CCN(S(=O)(=O)c3ccc4c(c3)NC(=O)C(C)S4)CC2)cc1 (configuration not stated)	Pf growth 48h inconclusive, Pf growth 96h inconclusive
C=CC[n+]1c(-c2ccc(Cl)cc2Cl)csc1Nc1c(C)n(C)n(-c2ccccc2)c1=O	Pf growth 48h inconclusive, Pf growth 96h inconclusive, HCMV inh -87
Cc1ccc(C(=O)Nc2cc([N+](=O)[O-])ccc2C)cc1	Pf growth 96h inconclusive
Cc1nnc(SCc2ccc3c(c2)OCO3)s1	Cycloheximide cs 81, Shiga inhibitor 142 (no result: Pf growth 48h)
CCOC(=O)c1ccc(N2C(=O)c3n[nH]c(-c4ccco4)c3C2c2ccc([N+](=O)[O-])cc2)cc1 (configuration not stated)	Pf growth 48h inconclusive
COc1cc(C(=O)Nc2cccc(-c3nc4ccccc4o3)c2C)cc(OC)c1OC	none
O=C(Nc1ccccc1F)NC1CCCc2ccccc21 (configuration not stated)	Pf growth 48h inconclusive, Pf growth 96h inconclusive, Shiga inhibitor 34.0
C=CC[n+]1c(-c2ccc(OCC)cc2)csc1NNC(=O)Nc1ccccc1	Pf growth 96h inconclusive, HCMV inh -87.9 (no result: Pf growth 48h)
O=C(COc1ccccc1Cl)Nc1ccc(-c2nc3ccccc3s2)cc1	Cycloheximide cs 38 (no result: Pf growth 48h, Pf growth 96h)
CCc1ccc(OCCNC(=O)c2ccccc2SCc2ccccc2)cc1	HCMV inh -88
COc1ccc(CCNC(=O)c2ccc(CNS(=O)(=O)c3cc(C)ccc3C)cc2)cc1OC	Pf growth 96h 5.22µM, HCMV inh inconclusive (no result: Pf growth 48h)
Cc1c(N=C2N=C(NC(=O)NC(C)(C)C)c3ccccc32)c(=O)n(-c2ccccc2)n1C	Pf growth 48h 13µM, Pf growth 96h inconclusive
Cc1ccc(OCCNC(=O)c2ccc3ccccc3n2)cc1	none
CC1CCCCN1C(=O)c1ccccc1OC1CCN(S(C)(=O)=O)CC1 (configuration not stated)	none
S=C(NCc1ccco1)Nc1cc(Cl)c(Cl)cc1Cl	HCMV inh inconclusive
COc1ccc(-c2nc(NC3=NCCCCC3)sc2C)cc1	none
Cc1cnc(NC(=O)CSc2nnc(C)n2N)s1	none
Cc1ccc(C(=O)CSc2nc3ccccc3c(=O)[nH]2)cc1	Cycloheximide cs 15 (no result: Pf growth 48h)
CCCCNC(=O)C(c1ccc(OCC(=O)OC)c(C(=O)OC)c1)N(CCc1c[nH]c2ccccc12)C(=O)CCCCCN1C(=O)NC(c2ccc(-c3ccccc3)cc2)C(C(=O)OCc2ccccc2)=C1C (configuration not stated)	Pf growth 48h 2.3µM, Pf growth 96h 2.9µM (no result: HCMV inh)
COCc1ccc(C(=O)NC(C)c2cnn(-c3ccccc3C)c2C)o1 (configuration not stated)	none
CCOc1ccc(NCc2cccn2-c2nnc(N3CCC(C(=O)NCCCN4CCCCC4C)CC3)s2)cc1 (configuration not stated)	Pf growth 48h inconclusive, Pf growth 96h inconclusive, HCMV inh -66.3
CCOC(=O)CSc1nc2ccc(NC(=O)COc3ccc(F)cc3)cc2s1	none (no result: Pf growth 48h, Cycloheximide cs, Pf growth 96h, Shiga inhibitor)
CC1(C)C(O)=C(c2nc3ccccc3[nH]2)C(=N)N1c1ccccc1	Pf growth 48h inconclusive, Pf growth 96h 8.3µM
O=C(C1=NOC2(C1)C(=O)N(Cc1ccccc1)c1ccccc12)N1CCOCC1 (configuration not stated)	none (no result: Pf growth 48h, Cycloheximide cs, Pf growth 96h, Shiga inhibitor)
O=C(NC1CCCCC1)NC1CC2CCC(C1)N2Cc1nnnn1Cc1ccc2c(c1)OCO2 (configuration not stated)	Pf growth 48h inconclusive
Cc1cccc(NC(=S)N/N=C2\CC(C)(C)Oc3ccc(O)cc32)c1	Pf growth 48h inconclusive, Pf growth 96h inconclusive
COc1ccccc1NC(=S)N1CCN(c2nc(-c3ccccc3)cs2)CC1	none
Cc1ccc(-n2ncc3c(NCCCN4CCOCC4)ncnc32)c(C)c1	none (no result: Pf growth 48h)
CCOc1ccccc1O[C@@H](c1ccccc1)[C@@H]1CNCCO1	Pf growth 48h inconclusive, Pf growth 96h 13µM (no result: Cycloheximide cs, HCMV inh, Shiga inhibitor)
COc1ccc(Oc2cn[nH]c2-c2ccc(OCC(=O)NN)cc2O)cc1	Pf growth 96h inconclusive
COc1ccc(C(CNC(=O)CNC(=O)c2cc(OC)c(OC)c(OC)c2)N2CCOCC2)cc1 (configuration not stated)	none (no result: Cycloheximide cs, Shiga inhibitor)
CCN(C(=O)CN1C(=O)S/C(=C\c2cccc(Cl)c2)C1=O)C1CCS(=O)(=O)C1 (configuration not stated)	Pf growth 48h inconclusive, Pf growth 96h 12µM
N#Cc1ccc(C(=O)OCC(=O)Nc2ccc(S(N)(=O)=O)cc2)cc1	none
COc1ccc(C(=O)c2no[n+]([O-])c2C(=O)c2ccc(OC)cc2)cc1	Pf growth 48h inconclusive, HCMV inh -105
COc1ccc(CCNC(=O)c2cccc(S(=O)(=O)NC(C)c3ccccc3)c2)cc1 (configuration not stated)	Pf growth 48h inconclusive (no result: Cycloheximide cs, Shiga inhibitor)
O=c1cc(C(F)(F)F)[nH]c2ccc(C(F)(F)F)cc12	Pf growth 48h inconclusive, Pf growth 96h inconclusive, HCMV inh -97
O=C(/C=C/c1ccc(S(=O)(=O)N2CCOCC2)cc1)NCCc1ccc(C(F)(F)F)cc1	Pf growth 48h 12µM, Pf growth 96h 6.6µM (no result: Cycloheximide cs, Shiga inhibitor)
COc1ccccc1N=C1NC(=O)/C(=C/c2ccc(N(C)C)cc2)S1	Pf growth 48h 0.093µM, Cycloheximide cs 41, Pf growth 96h inconclusive, Shiga inhibitor 56
Cc1ccn2cc(-c3ccc4c(c3)NC(=O)CO4)nc2c1	HCMV inh -84, Shiga inhibitor 75
Cc1ccc(CNC(=O)C2CCCN(S(=O)(=O)c3c(C)noc3/C=C/N(C)C)C2)cc1 (configuration not stated)	Pf growth 48h 13µM, Pf growth 96h inconclusive
Cc1cccn2cc(-c3ccc4c(c3)NC(=O)CO4)nc12	Cycloheximide cs 31, Shiga inhibitor 61
